This is a sample that favours compounds with a hit; in the whole collection about 6% have one here.
D1 agonist – agonists of human D1 dopamine receptor; P21728; HEK293 T-REx D1 cells, calcium flux, agonist mode; activation, % at 2 µM; hit rate 1% among 360,000; AID 504660; in the data active = activation above about 30%; also: 0% is about no effect
Target sequence (P21728 whole entry, looked up): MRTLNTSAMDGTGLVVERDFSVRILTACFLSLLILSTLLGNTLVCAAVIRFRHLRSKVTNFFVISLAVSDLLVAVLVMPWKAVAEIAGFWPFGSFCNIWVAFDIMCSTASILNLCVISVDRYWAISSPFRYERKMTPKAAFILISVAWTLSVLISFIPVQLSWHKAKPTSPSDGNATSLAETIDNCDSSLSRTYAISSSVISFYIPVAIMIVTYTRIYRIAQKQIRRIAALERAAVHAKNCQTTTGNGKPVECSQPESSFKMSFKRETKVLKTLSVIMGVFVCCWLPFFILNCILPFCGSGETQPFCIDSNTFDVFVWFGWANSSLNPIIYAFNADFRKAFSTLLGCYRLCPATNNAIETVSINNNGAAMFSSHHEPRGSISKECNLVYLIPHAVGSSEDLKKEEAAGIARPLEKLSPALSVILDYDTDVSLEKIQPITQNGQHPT
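Agonism was scored from calcium flux recorded over 180 s (1 read/s) after pintool compound addition, following a 10-cycle baseline. Cells were inducible force-coupled HEK293 TREx D1, plated overnight at 30 C and loaded with no-wash calcium dye.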
D1 potentiator – potentiators of human D1 dopamine receptor; HEK293 TREx D1 cells, calcium flux, dopamine EC20 potentiation; potentiation, % at 10 µM; P21728; hit rate 0.036% among 360,000; AID 504651; in the data active = potentiation above about 30%; also: 0% is about no effect
D3 ag – agonists of human D3 dopamine receptor. P35462. D3R DiscoveRx beta-arrestin cells, luminescence, 90 min. max activation, %. hit rate 0.58% among 410,000; in the data active = max activation above about 30%; also: 0% is about no effect
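Agonist-mode cell screen: cells plated at 1500/well and incubated overnight at 37 °C, then exposed to library compounds for 90 min at 37 °C. Detection reagent was added for 30–60 min at room temperature, and luminescence was read.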
D3 antag – blocks the human D3 dopamine receptor; P35462; D3R cells, DiscoveRx beta-arrestin luminescence, antagonist mode; hits give low values; max response, negative = inhibition, %; hit rate 2.5% among 360,000; in the data active = max response below about -50%; inconclusive = no clear call, values can overlap the other calls; also: % is scaled to controls: 0 for no effect and ±100 for the full control effect
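Cells expressing the human receptor were seeded at 1500 cells/well, incubated overnight at 37 degrees C in 5% CO2, then exposed to library compounds with dopamine controls for 90 minutes at 37 degrees C before luminescent detection.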
D1 antagonist – human D1 dopamine receptor antagonism. P21728. HEK293 TREx D1 cells, calcium flux, dopamine EC80; hits give low values. activity change, negative = inhibition, % at 10 µM. hit rate 3.2% among 360,000; in the data active = activity change below about -30%; also: % is scaled to controls: 0 for no effect and ±100 for the full control effect
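Calcium flux readout: force-coupled, inducible Hek293 Trex D1 line, cells induced overnight at 30 C with tetracycline, dye-loaded 30–90 min at RT. Antagonism scored against EC80 dopamine challenge given 180 s after compound.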
The depositor's hits bear a star; ? = inconclusive; nt = no result shown; ! = a repeat was not active.

SMILES	D1 agonist	D1 potentiator	D3 ag	D3 antag	D1 antagonist
Cc1cc(C)nc(SCCS(=O)(=O)Cc2ccccc2)n1	2	-2	1	23	5
CCCN(CCC)C(=O)Cn1c(=O)n(CCCCCC(=O)NCc2ccccc2Cl)c(=O)c2sccc21	-2	2	-10	nt	2
Cc1ccc(C(=O)NCCCNC(=O)c2ccccn2)cc1	1	-2	19	6	-3
O=C(NCc1cccnc1)c1ccc(-c2ccccc2[N+](=O)[O-])o1	0	-10	-6	-55*	-20
Cc1ccc(S(=O)(=O)n2ccc3cccnc32)cc1	-1	-4	9	10	7
Clc1cccc(-n2ncc3c(NCCCn4ccnc4)ncnc32)c1	4	-3	-4	nt	-40*
COCCCNCCOc1ccc(C)cc1[N+](=O)[O-]	1	-6	-18	-84*	-3
COc1cc(OC)c(NS(=O)(=O)c2c(C)nc3sc(C)cn3c2=O)cc1Cl	9	-3	2	nt	-5
O=S1(=O)CC/C(=N/Nc2ccc(C(F)(F)F)cn2)c2cc(F)ccc21	0	11	-8	-14	-52*
COc1cccc(CNC(=O)CNS(=O)(=O)c2ccc3nc(C)sc3c2)c1	-1	-2	0	nt	9
Cc1nn(C(C)(C)C)c(OC(=O)c2cccs2)c1Sc1ccccc1	1	1	-4	-53*	5
CCCCCCCCCCCC(=O)NC(Cc1ccc(OC)c([N+](=O)[O-])c1)C(=O)O (configuration not stated)	137*	-10	7	1	-48*
COc1ccc(N2CC(NC(=O)COc3cccc(C)c3)CC2=O)cc1OC (configuration not stated)	33*	0	-13	nt	nt
Cc1nc(N2CCOCC2)c2cc(-c3ccccc3)sc2n1	2	-6	-10	-57*	-9
COc1ccc(Cl)cc1NC(=O)CN(c1cccc(C)c1C)S(C)(=O)=O	11	-3	-5	nt	-9
Cc1ccc(NC(=O)CN2C(=O)COc3ccc(S(=O)(=O)N4CCCCCC4)cc32)cc1C	2	1	-6	nt	8
COCC(C)n1c(C)cc(C(=O)COC(=O)c2n[nH]c3ccccc23)c1C (configuration not stated)	4	-5	0	3	-48*
CCCN(c1ccccc1F)S(=O)(=O)c1cc(-c2cc(C)no2)ccc1C	20	-5	12	nt	-6
O=[N+]([O-])c1ccc(N2CCN(CCO)CC2)cc1NCc1ccco1	1	-1	-14	-63*	-13
Cc1ccccc1C(=O)Nc1ccnn1C1CCN(Cc2c(C)n(C)c3ccccc23)CC1	12	-3	-19	?	-34*
Cc1ccc(NC(=O)CSc2n[nH]c(-c3ccc(F)cc3)n2)cc1F	5	-3	-10	nt	-11
COC(=O)c1cc(S(=O)(=O)N2CCN(c3ccc(OC)cc3)CC2)c[nH]1	7	-3	11	nt	1
Cc1ccc(-c2nnn(CC(=O)N(Cc3cccs3)C(C(=O)NCC3CCCO3)c3ccco3)n2)o1 (configuration not stated)	14	-9	7	14	-48*
COc1ccc(C(NC(=O)c2ccco2)c2ccc(OC)c(OC)c2)cc1 (configuration not stated)	0	1	0	-15	-5
CCn1cc2nc(SCc3ccccc3Cl)n(Cc3ccc(OC)cc3)c(=O)c2n1	7	1	-1	nt	87
SMILES	D1 agonist	D1 potentiator	D3 ag	D3 antag	D1 antagonist
O=C(NCCN1CCC(Cc2ccccc2)CC1)C1CCN(S(=O)(=O)N2CCC3(CC2)OCCO3)CC1	4	-4	-7	-50*	6
CCOC(=O)c1ccccc1OC(=O)CS(=O)c1ccccc1[N+](=O)[O-] (configuration not stated)	0	-1	-8	-20	-32*
NC(=O)c1ccc(Cc2ncc(C(F)(F)F)cc2Cl)s1	5	-7	-2	0	1
COc1ccc(C(=O)COC(=O)c2cccc(-n3cnnn3)c2)c(OC)c1	14	-5	36*	9	18
COc1ccc(C(=O)c2sc(Nc3ccccc3)c(C(=O)Nc3ccc(OC)c(OC)c3)c2N)cc1	2	1	-5	?	-1
CCOc1ccc(Nc2cc(C)nc3nncn23)cc1	-1	-1	2	nt	2
Cn1ncc2c(N3CCN(c4ccccc4F)CC3)ncnc21	6	-1	30*!	29	-7
CN1CCN(CC#CC(C)(O)C2CC3C=CC2C3)CC1 (configuration not stated)	4	-1	-15	0	-74*
COc1ccc(C2(O)CCN(CCCCOc3ccccc3)CC2)cc1	36*	-17	-34	-90*	-18
COc1ccc(C(CCNCc2ccc(N(C)C)cc2)c2ccccc2OC)cc1 (configuration not stated)	6	-10	-30	-55*	11
CCN(CC)C(=O)C1CCCN(Cc2ccc3c(c2)OCO3)C1 (configuration not stated)	3	9	2	-26	-17
CC(=O)Nc1c(I)cc(I)c(C(=O)O)c1I	nt	nt	66*	nt	nt
COc1cc2c(-c3ccc(C)cc3)nc3c(c(C)nn3-c3ccccc3)c2cc1OC	2	-1	4	nt	-1
Cc1ccccc1-c1cc(C(=O)Nc2nc3c(s2)CCCC3)c2ccccc2n1	3	10	-58	-91*	-5
CC1CC(C)CN(CCCNC(=O)C2CCC(=O)N2C2CCCC2)C1 (configuration not stated)	1	-1	0	?	9
Cc1ccc(C(=O)NCCC(C)C)cc1NC(=O)c1nsc2ccccc12	2	-1	6	nt	-20
CCOc1cc(C)c(C(C)C)cc1S(=O)(=O)n1cnc(C)c1	3	-14	17	0	-31*
CCCCCCCCCCCCCCCCCC(=O)OCCO	nt	nt	-10	nt	nt
CC(Sc1ncc(S(=O)(=O)c2ccc(C(C)C)cc2)c(N)n1)C(=O)Nc1ccccc1 (configuration not stated)	6	1	7	nt	-11
CC(=O)c1ccc(N2CCN(C(=O)c3ccc(OCc4c(C)noc4C)cc3)CC2)cc1	8	-2	-5	2	-32*
O=C(Nc1nc2ccc(S(=O)(=O)N3CCCC3)cc2s1)c1ccc(F)cc1	5	9	11	nt	-2
O=C1c2cc(O)cc(O)c2C(=O)c2c1cc(O)c([C@@H](CO)CCO)c2O	nt	nt	-21	-53*	nt

Assay outcomes deposited in PubChem BioAssay by National Center for Advancing Translational Sciences (NCATS).
